# Source: PubChem BioAssay (National Center for Advancing Translational Sciences (NCATS))
# The list is not random: actives were taken first. Their share in the collection is about 12%.
# JMJD2A Tudor inh = blocks the human JMJD2A Tudor domain; hit rate 4.4% among 390,000; O75164; Potency, µM (top dose mostly 114 µM), for the others: at the highest dose activity change, negative = inhibition, usual class: inhibitors; AlphaScreen JMJD2A-Tudor / H3K4me3 peptide binding; AID 504339; note: % is set by controls: 0 for no effect and ±100 for the full control effect; nearly all actives have a fitted effect of over 50% in size
# G9a block = G9a (human) methyltransferase inhibition | Q96KQ7 | G9a H3K9 monomethylation, AlphaScreen, 2 h | Potency, µM (series often up to 102 µM), without a hit: top-dose activity, negative = inhibition, hits mostly inhibitors | hit rate 8.8% among 350,000 | AID 504332; note: % is set by controls: 0 for no effect and ±100 for the full control effect; nearly all actives have a fitted effect of over 75% in size
# Target sequence (Q96KQ7 913-1193 limits assumed): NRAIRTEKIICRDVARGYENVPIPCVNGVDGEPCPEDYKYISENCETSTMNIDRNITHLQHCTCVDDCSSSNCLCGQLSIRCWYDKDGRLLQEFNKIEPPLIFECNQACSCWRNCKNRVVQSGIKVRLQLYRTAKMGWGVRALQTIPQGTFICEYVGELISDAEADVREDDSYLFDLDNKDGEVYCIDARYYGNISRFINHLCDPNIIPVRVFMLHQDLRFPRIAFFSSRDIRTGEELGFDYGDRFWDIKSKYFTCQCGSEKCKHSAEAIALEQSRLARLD
#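 AlphaScreen read-out: biotin-H3K9 peptide (500 nM) methylation by 20 nM enzyme with 20 uM SAM, 2 h at room temperature after 15 min compound preincubation; anti-monomethyl H3K9 antibody plus donor/acceptor beads, 10 min dark.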
# L3MBTL1 inh = L3MBTL1 (human) inhibition | AID 485360 | Q9Y468 | AlphaScreen L3MBTL1–H3K9me1 peptide binding | hit rate 0.66% among 230,000 | Potency, µM (doses to about 57.1 µM), for inactives: at the highest dose activity, negative = inhibition, usual class: inhibitors; note: % is set by controls: 0 for no effect and ±100 for the full control effect; nearly all actives have a fitted effect of over 60% in size
#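 Displacement of a biotinylated histone H3(1-15) peptide monomethylated at Lys9 (75 nM) from L3MBTL1 (50 nM) was measured by AlphaScreen after a 30 min room-temperature compound incubation; cefsulodin titration served as intraplate control.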
# BAZ2B block = inhibitors of human BAZ2B bromodomain; Q9UIF8; Potency, µM (titrated, usually from 114 µM), for the others: at the top dose activity change, negative = inhibition, most hits filed as inhibitors; AlphaScreen BAZ2B-H3K14Ac peptide displacement; hit rate 4.4% among 360,000; note: % is set by controls: 0 for no effect and ±100 for the full control effect; nearly all actives have a fitted effect of over 60% in size
#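 Protein-peptide AlphaScreen: BAZ2B 50 nM, b-H3K14Ac 50 nM, 1x PBS pH 7.4 + 0.01% Tween-20. Preincubation 30 min RT; cpd 30 min RT (top 110 uM); beads 20 min RT, light-protected.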
# Sfp PPTase inh = inhibitors of Bacillus subtilis Sfp phosphopantetheinyl transferase | Potency, µM, for inactives: largest response in the series, negative = inhibition, actives largely listed as inhibitors | Biochemical Sfp PPTase activity, qHTS | hit rate 3.5% among 310,000 | AID 1490 | Q9F4F7;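 note: the enzyme is Sfp with the accession as filed and its product quenches rhodamine fluorescence; 0% = enzyme reaction without inhibitor and -100% = no enzyme wells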
#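 Fluorescence-quenching assay with 15 nM Sfp, 5 uM rhodamine-CoA and 12.5 uM BHQ-2-labelled ybbR peptide in pH 7.6 Hepes/MgCl2 buffer. Enzyme was pre-incubated with compound for 15 min at room temperature. Rate was taken from the 30-min fluorescence change (525/598 nm).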
# HP1b binding inh = blocks HP1-beta chromodomain binding to methylated histone tails; P83916; AlphaScreen HP1-beta / biotin-H3K9me3 peptide binding; Potency, µM (doses to about 114 µM), inactives show at the highest dose activity change, negative = inhibition, usual class: inhibitors; hit rate 0.56% among 390,000; AID 540317; note: nearly all actives have a fitted effect of over 70% in size
# Target sequence (P83916 whole entry, looked up): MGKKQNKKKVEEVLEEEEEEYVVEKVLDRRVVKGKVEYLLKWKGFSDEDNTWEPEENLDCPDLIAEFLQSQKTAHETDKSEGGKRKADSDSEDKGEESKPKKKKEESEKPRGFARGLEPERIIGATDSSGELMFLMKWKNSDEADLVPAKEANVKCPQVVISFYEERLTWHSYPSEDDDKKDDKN
#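 AlphaScreen: HP1-beta (50 nM) preformed 30 min with biotin-H3(1-18)K9me3 peptide (50 nM) in PBS pH 7.4, 0.01% Tween-20. Compound added for 30 min at RT, then streptavidin donor/nickel chelate acceptor beads (10 ug/mL) for 30 min.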
# Starred values were filed as active, the others as inactive; ? = inconclusive; . = not tested or not shown; ! = a repeat was not active; [ ] = another dose, or the depositor's remark. Calls come from the whole dose curve; as a rule, active = well fitted curve in the direction sought with a large enough effect; inconclusive = small, poorly fitted or top-dose-only effect, or another doubt; inactive = no such curve, though single readings can be large; an effect the other way counts as inactive or inconclusive. Potency is the fitted concentration of half-maximal effect.
SMILES,JMJD2A Tudor inh,G9a block,L3MBTL1 inh,BAZ2B block,Sfp PPTase inh,HP1b binding inh
CCN1C(=O)[C@H]2[C@@H](c3ccc(-c4ccccc4)c(OC)c3)N[C@@](CC(C)C)(C(=O)OC)[C@H]2C1=O,-24%,.,-9%,.,.,34%
FC(F)(F)c1cnc(C(c2ccccc2)c2ncn[nH]2)c(Cl)c1 (stereo not given),-10%,?,0%,-13%,10%,23%
COc1ccc(CCNC(=O)CSc2nnc(-c3ccc(C)cc3)c(-c3ccc(C)cc3)n2)cc1OC,-33%,?,.,-10%,.,-10%
CC(C)Cn1nc(C(=O)NCc2ccccc2CN2CCCC2)c2ccccc2c1=O,-12%,8%[12.7 µM],-1%,0%,.,23%
Cc1ccc(C(=O)COC(=O)c2ccc3c(c2)C(=O)N(c2cccc4ncccc24)C3=O)cc1,-13%,9%[59 µM],1%,1%,79µM*,22%
CCN(CC)C(=O)CSC1=Nc2ccccc2C2=NC(Cc3c[nH]c4ccccc34)C(=O)N12 (stereo not given),-21%,?,-11%,-24%,50µM*,14%
COc1ccc(-c2cc(=O)oc3c(O)c(O)ccc23)cc1,?,8.9µM*,.,?,6%,-32%
CN(C)c1ccc(CNC(=O)c2cc(S(=O)(=O)N3CCOCC3)cn2C)cc1,-17%,40µM*,-3%,-9%,27%,9%
Cc1ccc(O)c(NC(=O)CSc2n[nH]c(-c3ccccc3)n2)c1,-24%,9%,.,-27%,12%,22%
O=C(c1cc(-c2ccc(Br)cc2)nc2ccccc12)N1CCN(c2ccccc2O)CC1,?,50µM*,-4%,-12%,.,-18%
Cc1cc(NC(=O)CSc2nnc3c(C)cc4cc(C)c(C)cc4n23)no1,-13%,14%,6%,2%,4%,33%
CC(=O)Nc1ccc(S(=O)(=O)NCC(=O)OCC(=O)N2CCN(c3ccccc3)CC2)cc1,-21%,50µM*,4%,-27%,18%,28%
CCN(C1CCCCC1)S(=O)(=O)CCNC(=O)c1ccccc1,-7%,5%,0%,-5%,.,11%
Cc1cc(O)c(Sc2ncn[nH]2)cc1NS(=O)(=O)c1ccc(Cl)cc1,-17%,3%[12.7 µM],-8%,-20%,.,27%
O=C(Nc1ccc(N2CCCC2)cc1)c1ccc(Br)cc1,-31%,.,-7%,?,-15%,12%
CCc1cccc(C)c1NC(=O)C(NS(=O)(=O)c1ccc2c(c1)CCC(=O)N2)c1ccccc1 (stereo not given),-9%,-3%[59 µM],.,-6%,.,28%
Cc1ccccc1N1CCN(C(=S)c2ccc([N+](=O)[O-])cc2)CC1,?,13µM*,-27%,?,?,?
CSCCC(NC(=O)COc1ccccc1)C(=O)N1CCN(c2ccccc2Cl)CC1 (stereo not given),-24%,15%[0.501 µM],-6%,-3%,.,8%
CCc1ccc(N(C(=O)c2csnn2)C(C(=O)NC(C)(C)C)c2ccncc2)cc1 (stereo not given),-12%,.,5%,5%,10%,31%
C/C(=N/NC(N)=S)c1ccccc1[N+](=O)[O-],-32%,?,4%,0%,22µM*,15%
CCn1c(=O)c2cc(C(=O)NCc3ccc(F)cc3Cl)sc2c2ccccc21,-13%,-12%[59 µM],.,-4%,.,33%
CC1(C)Cc2c(sc3nnn(Cc4ccccc4)c(=O)c23)CO1,7%,13µM*,7%,-7%,-21%,24%
COCCCNC(=S)NNC(=S)NCCCOC,13µM*,8.9µM*,9%,-17%,45µM*,-25%
COc1ccc(/C=N/NC(=O)c2ccc3c(c2)OCO3)cc1,-11%,79µM*,.,?,-4%,26%
Cc1ccc(C(=O)NNC(=O)c2csc(N3CCOCC3)n2)o1,?,-3%[0.501 µM],-4%,?,.,29%
COCC(=O)N1CCC2(CC1)CCN(c1cccc(-c3ccccc3)c1)CC2,.,-5%[12.7 µM],.,.,-3%,.
O=C(CCS(=O)(=O)c1ccccc1)Nc1nc(-c2cccs2)cs1,-10%,50µM*,-2%,-28%,-1%,22%
Cc1c(NC(=O)Cc2cccs2)cccc1[N+](=O)[O-],-11%[57.1 µM],?,-24%,50µM*,-2%,31%
